Results from PubChem BioAssay (NCATS).
Several values for one entry are separate records, joined by “and”; a condition that tells them apart may be missing. Equal entries are not always repeated. Inconclusive results are not listed. Activity calls are given as the source filed them. Unless noted, calls come from the whole dose curve.

How the values were obtained:
[1] = qHTS assay for small molecule agonists of the antioxidant response element (ARE) signaling pathway (AID 651741; active = well fitted activation curve with a large enough effect in the signal ratio; the % refers to the signal ratio; note: potency is the fitted concentration of half-maximal effect; for activation: % of control where 0% means no effect)
Procedure, shortened: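 HepG2 ARE-bla cells plated at 2,000 cells/well and incubated 5 h at 37 C/5% CO2 received 23 nL compound in DMSO. After 16 h at 37 C, LiveBLAzer B/G FRET substrate was applied for 2 h at room temperature and fluorescence read.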

[2] = qHTS assay for small molecule activators of the p53 signaling pathway (AID 651743; active = well fitted activation curve with a large enough effect in the signal ratio, not every such curve was filed as active; the % refers to the signal ratio; note: series mostly up to about 92 µM; % of control where 0% means no effect); settings: HCT-116 p53RE-bla, beta-lactamase FRET ratio, 16 h; activation: active compounds read high
Procedure, shortened: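 HCT-116 p53RE-bla, 4,000 cells/well; 5 h settle; cpd/DMSO 16 h, 37 C; LiveBLAzer B/G 2 h RT; fluorescence intensity.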

[3] = qHTS assay for small molecule activators of the nuclear factor-kappa B (NF-kB) signaling pathway (AID 651749; active = well fitted activation curve with a large enough effect in the signal ratio; the % refers to the signal ratio; note: series mostly up to about 77 µM; % of control where 0% means no effect); settings: NF-kB-bla ME-180 cells, beta-lactamase FRET ratio, 16 h; active compounds read high
Procedure, shortened: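 Incubation lasted 16 hr at 37C in 5% CO2 after 23 nL compound addition to ME-180 NF-kB-bla cells. Activation appears as beta-lactamase-mediated FRET loss.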

[4] = qHTS assay for small molecule disruptors of the mitochondrial membrane potential - 1 hr assay (AID 651754); note: nearly all actives have a fitted effect of over 35% in size; note: potency is the fitted concentration of half-maximal effect
Procedure, shortened: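 HepG2 cells, attached overnight at 37C, were exposed to compound or DMSO vehicle for 1 hr at 37C, 5% CO2, then stained with Mito-MPS dye for 30 min. Red aggregate versus green monomer fluorescence reports membrane potential.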

[5] = qHTS assay for small molecule disruptors of the mitochondrial membrane potential - 5 hr assay (AID 651755); note: nearly all actives have a fitted effect of over 40% in size; note: potency is the fitted concentration of half-maximal effect
Procedure, shortened: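 HepG2 cells (2,000/well), attached overnight, exposed to compound 5 hr at 37C, then Mito-MPS dye 30 min. Fluorescence read for monomers (490/535 nm) and aggregates (540/590 nm).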

[6] = molecular target: Tumor necrosis factor (Homo sapiens) (UniProt P01375); assay: qHTS assay to identify small molecules that stimulate Tumor Necrosis Factor-alpha (TNF-alpha) secretion (AID 651757; active = well fitted curve in the direction sought with a large enough effect in the signal ratio; the % refers to the signal ratio; note: 0% is about no effect)
Procedure, shortened: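 THP-1 cells were exposed to compounds for 17 hrs at 37 C, after which secreted TNF-alpha was measured by homogeneous HTRF (TR-FRET) using cryptate- and XL665-labeled anti-TNF-alpha antibodies, read after 3 hr at room temperature.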

[7] = qHTS assay to identify small molecules that stimulate interleukin-8 (IL-8) secretion (AID 651758; active = well fitted activation curve with a large enough effect in the signal ratio; the % refers to the signal ratio; note: 0% is about no effect)
Procedure, shortened: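 THP-1 cells (2000/well) exposed to compound 16 h at 37 C; secreted IL-8 then detected by HTRF with cryptate- and XL665-labelled anti-IL-8 antibody pair after 1-3 h at room temperature.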

Chain of Tumor necrosis factor (Homo sapiens) (P01375 whole entry, looked up): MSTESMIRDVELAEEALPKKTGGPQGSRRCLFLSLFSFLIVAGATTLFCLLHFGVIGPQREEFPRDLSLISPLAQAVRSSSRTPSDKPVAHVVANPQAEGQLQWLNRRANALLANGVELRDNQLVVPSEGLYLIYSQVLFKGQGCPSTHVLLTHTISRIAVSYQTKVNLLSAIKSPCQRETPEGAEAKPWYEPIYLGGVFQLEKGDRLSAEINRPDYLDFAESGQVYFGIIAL

For `Nc1ccc(Cl)cc1N`, which Potency [1] is on record?
Its Potency is 4.22 µM (active) and 27.3 µM (active).

And the activation [2]?
The activation was 1.69% (inactive) and 0.406% (inactive).

What about the activation [3] of the same molecule?
The activation was 0.983% (inactive) and -0.776% (inactive).

And the Potency [4]?
Its Potency is 8.41 µM (active).

And the Potency [5]?
The Potency was 13.3 µM (active).

With `CC(C)Oc1cccc(NC(=O)c2ccccc2C(F)(F)F)c1` as the molecule, how does the activation [2] read?
The activation was -2.47% (inactive).

What about the activation [3] of the same molecule?
The activation was 1.81% (inactive).

Which results are given for `O=C(O)COc1nc(Cl)c(Cl)cc1Cl`?
activation [2]: 1.93% (inactive); activation [3]: 0.434% (inactive)

With `CCCCCCCCCCCCCCCC[N+](C)(C)C` as the molecule, how does the activation [3] read?
The activation was 1.41% (inactive).

For `CCCCC(CC)COC(=O)c1ccccc1C(=O)OCC(CC)CCCC` (configuration not stated), which activation [2] is on record?
The activation was -3.4% (inactive) and 2.22% (inactive).

What about the activation [3] of the same molecule?
The activation was 0.371% (inactive) and -1.46% (inactive).

What about the Potency [4] of the same molecule?
The Potency was “inactive”.

What about the Potency [5] of the same molecule?
Its Potency is “inactive”.

And the outcome [6]?
Its outcome is “inactive”.

For `Nc1cccc2c(N)cccc12`, which Potency [1] is on record?
Its Potency is 27.3 µM (active).

And the Potency [4]?
The Potency was 2.98 µM (active).

What about the Potency [5] of the same molecule?
Its Potency is 5.96 µM (active).

Which Potency [1] does the source give for `O=C(O)C(Cl)Cl` here?
The Potency was “inactive”.

What about the outcome [6] of the same molecule?
The outcome was “inactive”.

With `O=C(O)CCCOc1ccc(Cl)cc1Cl` as the molecule, how does the activation [2] read?
Its activation is 3.34% (inactive).

With `CC(=O)[O][Hg][c]1ccccc1` as the molecule, how does the Potency [1] read?
The Potency was 47.3 µM (active).

And the Potency [4]?
The Potency was 16.8 µM (active).

What about the Potency [5] of the same molecule?
The Potency was 13.3 µM (active).

With `C=CC(=O)NCNC(=O)C=C` as the molecule, how does the Potency [1] read?
The Potency was 37.6 µM (active) and 30.6 µM (active).

And the activation [2]?
Its activation is -3.11% (inactive) and -4.69% (inactive).

What about the activation [3] of the same molecule?
The activation was -0.065% (inactive) and -1.61% (inactive).

And the outcome [6]?
The outcome was “inactive”.

And the outcome [7]?
The outcome was “inactive”.

For `COCCOCCO`, which Potency [1] is on record?
Its Potency is “inactive”.

What about the activation [3] of the same molecule?
Its activation is -0.521% (inactive) and -1.09% (inactive).

With `Nc1ccc(Sc2ccc(N)cc2)cc1` as the molecule, how does the Potency [4] read?
Its Potency is “inactive”.

What about the Potency [5] of the same molecule?
Its Potency is “inactive”.

For `C1CCC(NC2CCCCC2)CC1`, which Potency [1] is on record?
The Potency was “inactive”.

What about the activation [2] of the same molecule?
The activation was -5.71% (inactive) and -0.896% (inactive) and -1.09% (inactive).

And the outcome [6]?
The outcome was “inactive”.

And the outcome [7]?
The outcome was “inactive”.

With `CC(C)(O)C(=O)Nc1ccc([N+](=O)[O-])c(C(F)(F)F)c1` as the molecule, how does the Potency [1] read?
Its Potency is 66.8 µM (active).

What about the activation [2] of the same molecule?
Its activation is 4.44% (inactive).

What about the Potency [4] of the same molecule?
The Potency was 29.8 µM (active).

And the Potency [5]?
Its Potency is 26.6 µM (active).

Which Potency [1] does the source give for `CCCN(CCC)c1c([N+](=O)[O-])cc(S(N)(=O)=O)cc1[N+](=O)[O-]` here?
Its Potency is 61.1 µM (active).

And the activation [3]?
Its activation is -2.96% (inactive).

Which activation [2] does the source give for `Clc1cnc(Oc2ccc(Oc3ncc(Cl)cc3Cl)cc2)c(Cl)c1` here?
The activation was -0.174% (inactive).

What about the activation [3] of the same molecule?
Its activation is 0.531% (inactive).

With `CCO/N=C(\CC)C1=C(O)CC(c2c(C)cc(C)cc2C)CC1=O` (configuration not stated) as the molecule, how does the activation [2] read?
The activation was 0.237% (inactive).

What about the activation [3] of the same molecule?
Its activation is 0.436% (inactive).

For `O=C(O)c1cc(Oc2ccc(C(F)(F)F)cc2Cl)ccc1[N+](=O)[O-]`, which Potency [1] is on record?
Its Potency is “inactive”.

What about the activation [3] of the same molecule?
Its activation is -1.27% (inactive).

With `O=[N+]([O-])c1c2ccccc2cc2ccccc12` as the molecule, how does the Potency [1] read?
The Potency was 53.1 µM (active).

What about the activation [2] of the same molecule?
Its activation is 4.5% (inactive).

What about the Potency [4] of the same molecule?
Its Potency is 11.9 µM (active).

What about the Potency [5] of the same molecule?
Its Potency is 29.8 µM (active).

What about the outcome [6] of the same molecule?
Its outcome is “inactive”.

With `CC(C)(c1ccc(O)cc1)c1ccc(O)cc1` as the molecule, how does the Potency [1] read?
Its Potency is 42.2 µM (active) and 47.3 µM (active) and 30.6 µM (active).

What about the Potency [4] of the same molecule?
Its Potency is 26.6 µM (active) and 13.3 µM (active).

What about the Potency [5] of the same molecule?
The Potency was 33.5 µM (active).

What does the source list for `C=CCC1=C(C)C(OC(=O)C2C(C=C(C)C)C2(C)C)CC1=O` (configuration not stated)?
activation [2]: 1.22% (inactive); activation [3]: 0.983% (inactive) and 2.07% (inactive)

Which Potency [1] does the source give for `Nc1ccc([N+](=O)[O-])cc1O` here?
The Potency was 13.3 µM (active) and 15.4 µM (active).

What about the Potency [5] of the same molecule?
Its Potency is 37.6 µM (active).

What does the source list for `O=C(Nc1ccccc1-c1ccc(Cl)cc1)c1cccnc1Cl`?
activation [2]: -6.13% (inactive); activation [3]: 0.368% (inactive)

For `Cc1cc(O)ccc1Cl`, which activation [2] is on record?
The activation was -0.548% (inactive).

What about the activation [3] of the same molecule?
The activation was -0.28% (inactive).

What about the Potency [4] of the same molecule?
The Potency was “inactive”.

And the Potency [5]?
Its Potency is “inactive”.

And the outcome [6]?
The outcome was “inactive”.

What does the source list for `OCCCBr`?
activation [2]: 1.31% (inactive); activation [3]: -0.539% (inactive); outcome [6]: inactive

Which results are given for `CCCCCCCCc1ccc(O)cc1`?
activation [2]: 0.0262% (inactive) and -2.23% (inactive); outcome [6]: inactive

Which results are given for `CN(C)[C@@H]1C(=O)C(C(N)=O)=C(O)[C@@]2(O)C(=O)C3=C(O)c4c(O)cccc4[C@@](C)(O)[C@H]3[C@H](O)[C@@H]12`?
Potency [5]: inactive; outcome [6]: inactive

Which results are given for `Nc1ccc(Cl)cc1`?
activation [2]: -2.94% (inactive); Potency [4]: inactive; Potency [5]: inactive; outcome [6]: inactive

What does the source list for `O=S(=O)(c1ccc(Cl)cc1)c1ccc(Cl)cc1`?
Potency [1]: 66.8 µM (active); activation [2]: -0.565% (inactive) and -3.02% (inactive) and 0.243% (inactive); outcome [6]: inactive; outcome [7]: inactive

Which results are given for `CCOP(=O)(NC(C)C)Oc1ccc(SC)c(C)c1` (configuration not stated)?
activation [2]: -4.79% (inactive) and -0.487% (inactive); activation [3]: -0.0757% (inactive) and -0.702% (inactive); outcome [6]: inactive; outcome [7]: inactive
